Measured values reported in PubChem BioAssay (NCI).
About 83,000 compounds went through this panel and 20% of them were active in at least one assay; those are over-represented in the sample as a whole.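 Note: values are percent growth. 100 is the growth of untreated cells, values between 100 and 0 indicate rising inhibition; between -100 and 0 indicates cell death.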 Unmarked numbers belong to inactive results. The source made the active and inactive calls. How the source made its calls: active means growth percent below 10; inactive means the rest.

How the values were obtained:
Assay in all cases: NCI-60 one-dose screen, 48 h (100 = growth as untreated, 0 = no growth, -100 = all killed)
Details in all cases: 10 µM unless noted
SR leukemia = system: SR leukemia
RPMI-8226 leukemia = system: RPMI-8226 leukemia
OVCAR-8 ovarian = system: OVCAR-8 ovarian
OVCAR-5 ovarian = system: OVCAR-5 ovarian
OVCAR-4 ovarian = system: OVCAR-4 ovarian
SK-OV-3 ovarian = system: SK-OV-3 ovarian
IGROV1 ovarian = system: IGROV1 ovarian
OVCAR-3 ovarian = system: OVCAR-3 ovarian
HS 578T breast = system: HS 578T breast
NCI/ADR-RES ovarian = system: NCI/ADR-RES ovarian
T-47D breast = system: T-47D breast
BT-549 breast = system: BT-549 breast
MDA-MB-435 melanoma = system: MDA-MB-435 melanoma
SW-620 colon = system: SW-620 colon
MCF7 breast = system: MCF7 breast
HCT-116 colon = system: HCT-116 colon
HCC-2998 colon = system: HCC-2998 colon
KM12 colon = system: KM12 colon

| Structure (SMILES) | growth (SR leukemia) | growth (RPMI-8226 leukemia) | growth (OVCAR-8 ovarian) | growth (OVCAR-5 ovarian) | growth (OVCAR-4 ovarian) | growth (SK-OV-3 ovarian) | growth (IGROV1 ovarian) | growth (OVCAR-3 ovarian) | growth (HS 578T breast) | growth (NCI/ADR-RES ovarian) | growth (T-47D breast) | growth (BT-549 breast) | growth (MDA-MB-435 melanoma) | growth (SW-620 colon) | growth (MCF7 breast) | growth (HCT-116 colon) | growth (HCC-2998 colon) | growth (KM12 colon) |
| --- | --- | --- | --- | --- | --- | --- | --- | --- | --- | --- | --- | --- | --- | --- | --- | --- | --- | --- |
| O=[N+]([O-])c1ccc(-c2cc(-c3ccc(Nc4nc(Nc5ccc(Cl)cc5)nc(Nc5ccc(Cl)cc5)n4)cc3)no2)cc1 | 14.5% | 34.7% | 99% | 70.7% | 31.4% | 107% | 92% | 241% | 99.9% | 75.3% | 97.2% | 103% | 103% | 96.6% | 83.1% | 83.7% | 78.2% | 105% |
| O=C1/C(=C/c2ccc(Br)cc2)C=C(c2ccccc2)N1CCc1ccccc1 | 58.6% | 101% | 17.7% | 66% | -17.1% (active) | 15.4% | 41.9% | 42.1% | 22.8% | 27.8% | 50.5% | 74.5% | 63.2% | 70.2% | 55.2% | 22.7% | 70.1% | 87.9% |
| COc1cccc(-c2nn(-c3ccccc3)cc2-c2ccnc(NCCCNC(=O)Nc3ccc(Cl)c(Cl)c3)c2)c1 | -32.8% (active) | -2.49% (active) | 1.46% (active) | 54.4% | 30.9% | 22.2% | 36.6% | 29.5% | -26.1% (active) | -20.3% (active) | -15% (active) | 7.49% (active) | -36.3% (active) | 12% | 5.21% (active) | 2.97% (active) | -61.8% (active) | -13.4% (active) |
| CC1CC2Oc3ccc(Cl)cc3C(=O)N2O1 (stereo unspecified) | 98.2% | 91.1% | 107% | 98.7% | 117% | 100% | 125% | 114% | 102% | 107% | 104% | 105% | 105% | 99.2% | 112% | 107% | 97.5% | 107% |
| CN1CCN(CC(=O)Nc2nc(-c3cccc(NS(=O)(=O)c4cccc5c(N(C)C)cccc45)c3)cs2)CC1 | 11.5% | 24.2% | 87.9% | 86.6% | 61.2% | 93.1% | 86.6% | 74.4% | 75% | 87.3% | 64.3% | 97.1% | 68.4% | 62.6% | 49.9% | 88.4% | 53.6% | 71.4% |
| Cc1cccc(-c2nc(N(C)c3ccc4ncsc4c3)c3ccccc3n2)n1 | 17.3% | 50.1% | 91.2% | 108% | 85.7% | 96.6% | 68.9% | 62.6% | 103% | 58.5% | 60.6% | 87.1% | -3.29% (active) | 57.9% | 45% | 65.2% | 84.2% | 55.4% |
| N#Cc1c(-c2ccccc2)cc(-c2ccc(Nc3nc(Nc4ccc(F)cc4)nc(Nc4ccc(F)cc4)n3)cc2)nc1N | 0.591% (active) | 14.9% | 97.2% | 70.9% | 108% | 100% | 95.5% | 89.5% | 87.8% | 76.1% | 77% | 101% | 105% | 93.9% | 84.3% | 70.7% | 51.8% | 95.3% |
| C#CCOc1nc(C)cc(C)c1C#N | 91.8% | 111% | 102% | 95.1% | 100% | 101% | 102% | 110% | 101% | 103% | 96.2% | 106% | 99.9% | 96.5% | 95.5% | 99.4% | 103% | 102% |
| CC(=O)N1N=C(c2ccc(Nc3nc(Nc4ccc(F)cc4)nc(Nc4ccc(F)cc4)n3)cc2)CC1c1cccc([N+](=O)[O-])c1 (stereo unspecified) | 22.4% | 19.8% | 91.6% | 75.5% | 47.8% | 110% | 76.9% | 235% | 96.5% | 67.2% | 80.3% | 102% | 111% | 96.9% | 88.3% | 92.9% | 54% | 104% |
| N#Cc1c(-c2ccccn2)[nH]c(=S)[nH]c1=O | 95.4% | 112% | 109% | 94.6% | 119% | 104% | 110% | 105% | 109% | 109% | 94.4% | 102% | 99.8% | 105% | 95.1% | 94.8% | 106% | 102% |
| COC(=O)[C@]12CC[C@@H](C)[C@H](C)[C@@H]1C1=CC[C@@H]3[C@@]4(C)C(C=O)=C[C@@](C)(COC(C)=O)[C@@H]4C(=O)C[C@@]3(C)[C@]1(C)CC2 | 48.3% | 26% | 41.5% | 68.8% | 38.1% | 42.3% | 46.3% | 39.1% | 65.1% | 34% | 39% | 32.4% | 50.5% | 29.1% | 22.7% | 5.18% (active) | 40% | 28.4% |
| NS(=O)(=O)c1cnccc1Sc1ccncc1S(N)(=O)=O | 92.2% | 86.2% | 96% | 101% | 118% | 95.6% | 6.71% (active) | 103% | 94.5% | 98.9% | 57% | 96.4% | 106% | 113% | 88.9% | 106% | 85.8% | 108% |
| COC(=O)[C@]12CC[C@@H](C)[C@H](C)[C@@H]1C1=CC[C@@H]3[C@@]4(C)C(C=O)=C[C@@](C)(COC(C)=O)C4=CC[C@@]3(C)[C@]1(C)CC2 | -30.5% (active) | -9.49% (active) | 13.2% | 12.9% | 17% | 6.81% (active) | 12.9% | -67.3% (active) | -12.9% (active) | 12.5% | -5.34% (active) | -16% (active) | -0.255% (active) | -43.8% (active) | 5.08% (active) | -67.5% (active) | -14.6% (active) | 2.7% (active) |
| CNS(=O)(=O)c1n[nH]nc1-c1cc(C(C)(C)C)c(O)c(C(C)(C)C)c1 | 98.6% | 96.2% | 100% | 111% | 100% | 92.9% | 103% | 112% | 102% | 105% | 78.9% | 101% | 106% | 109% | 93.8% | 94.6% | 105% | 105% |
| Nc1nc(N)c2c(n1)NC(c1ccccc1)C1CCc3ccccc3C1=N2 (stereo unspecified) | 19.3% | 24.5% | 64.9% | 112% | 27.3% | 57.9% | 92.2% | 38.4% | 71.2% | 23.9% | 30.7% | 39% | 28.4% | 58.9% | 18.7% | 26.1% | 65.4% | 39.1% |
| Cc1ccc(CCC(=O)Nc2ncc(Cc3cc(Cl)ccc3Cl)s2)o1 | 16.2% | 19.9% | 11.8% | 23.2% | 43.3% | 33.1% | 17% | -0.778% (active) | 9.73% (active) | -4.35% (active) | 54.3% | 3.48% (active) | -36.8% (active) | 20.8% | 13% | 9.11% (active) | 8.63% (active) | 14.9% |
| CC(=O)n1c(-c2ccc(Cl)cc2)nc2c(c1=O)C(c1ccc(Cl)cc1)c1sc3c(Cl)cccc3c1O2 (stereo unspecified) | -14.9% (active) | 0.984% (active) | -31.5% (active) | -3.95% (active) | 17.3% | -2.53% (active) | 13.2% | -50.4% (active) | -9.23% (active) | -17.2% (active) | -2.51% (active) | -7.92% (active) | -19.6% (active) | -11.1% (active) | 5.59% (active) | -45.9% (active) | -45.4% (active) | -17.4% (active) |
